Reference: PubChem BioAssay (NCATS)
Results filed as inconclusive are left out. The source made the active and inactive calls. Unless noted, the call rests on the fitted dose curve; in most records, active means well fitted curve in the direction sought with a large enough effect; inconclusive means small, poorly fitted or top-dose-only effect, or another doubt; inactive means no such curve, though single readings can be large; an effect the other way counts as inactive or inconclusive.

Key:
[1] = qHTS Assay for Lipid Storage Modulators (AID 1519; calls by dose curve; on activity change, negative = inhibition: on the % scale 0 is the no-effect control and ±100 the full control effect); conditions: Drosophila S3 cells, BODIPY lipid droplet/cell ratio, laser cytometry, cells loaded with oleic acid; for activity change, negative = inhibition: at 57.5 µM (top of the series)
In short: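 Cells seeded at 5,000 per well were treated with compounds over a concentration series and loaded with oleic acid (400 uM, as added). Lipid droplet fluorescence (488 nm excitation, 500-530 nm channel) was read by laser-scanning cytometry and normalized to 20 uM Triacsin C.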

[2] = target: ATP-dependent 6-phosphofructokinase (Trypanosoma brucei brucei) (UniProt O15648); assay: qHTS Assay to Find Inhibitors of T. brucei phosphofructokinase: hit validation (AID 492961);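 further: luminescence reports ADP formed as PFK phosphorylates fructose-6-phosphate with ATP; on the % scale 0 is the no-effect control and ±100 the full control effect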; conditions: T. brucei PFK, ADP-Glo luminescence; series mostly up to 24.3 µM
Sequence of ATP-dependent 6-phosphofructokinase (Trypanosoma brucei brucei) (O15648 whole entry, looked up): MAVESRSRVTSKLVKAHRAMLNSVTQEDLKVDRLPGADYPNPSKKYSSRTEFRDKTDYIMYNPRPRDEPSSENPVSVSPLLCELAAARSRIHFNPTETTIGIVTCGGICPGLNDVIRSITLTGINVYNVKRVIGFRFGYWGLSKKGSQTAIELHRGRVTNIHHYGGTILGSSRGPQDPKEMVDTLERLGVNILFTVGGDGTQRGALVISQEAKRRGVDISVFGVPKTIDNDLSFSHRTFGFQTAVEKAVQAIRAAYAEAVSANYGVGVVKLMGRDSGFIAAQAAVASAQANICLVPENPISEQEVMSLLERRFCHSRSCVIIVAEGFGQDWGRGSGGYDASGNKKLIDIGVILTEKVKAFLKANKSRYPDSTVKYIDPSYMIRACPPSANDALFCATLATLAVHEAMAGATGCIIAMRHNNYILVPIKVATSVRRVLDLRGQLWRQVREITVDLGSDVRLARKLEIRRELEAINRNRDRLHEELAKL
In short: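 Inhibition of parasite PFK is measured as reduced ADP formation, quantified via luciferase after ATP depletion. Assay used 0.1 mM ATP, 0.5 mM F6P, 1.25 nM enzyme, 45 min incubation.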

[3] = target: Ubiquitin carboxyl-terminal hydrolase 1 (Homo sapiens) (UniProt O94782); assay: Inhibitors of USP1/UAF1: Pilot qHTS (AID 504865); conditions: purified USP1/UAF1, Ub-rhodamine cleavage fluorescence; series mostly up to 114 µM;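 further: rhodamine fluorescence freed from ubiquitin-rhodamine substrate followed over time; top concentration of the series differs between compounds; on the % scale 0 is the no-effect control and ±100 the full control effect; nearly all actives have a fitted effect of over 35% in size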
Sequence of Ubiquitin carboxyl-terminal hydrolase 1 (Homo sapiens) (O94782 whole entry, looked up): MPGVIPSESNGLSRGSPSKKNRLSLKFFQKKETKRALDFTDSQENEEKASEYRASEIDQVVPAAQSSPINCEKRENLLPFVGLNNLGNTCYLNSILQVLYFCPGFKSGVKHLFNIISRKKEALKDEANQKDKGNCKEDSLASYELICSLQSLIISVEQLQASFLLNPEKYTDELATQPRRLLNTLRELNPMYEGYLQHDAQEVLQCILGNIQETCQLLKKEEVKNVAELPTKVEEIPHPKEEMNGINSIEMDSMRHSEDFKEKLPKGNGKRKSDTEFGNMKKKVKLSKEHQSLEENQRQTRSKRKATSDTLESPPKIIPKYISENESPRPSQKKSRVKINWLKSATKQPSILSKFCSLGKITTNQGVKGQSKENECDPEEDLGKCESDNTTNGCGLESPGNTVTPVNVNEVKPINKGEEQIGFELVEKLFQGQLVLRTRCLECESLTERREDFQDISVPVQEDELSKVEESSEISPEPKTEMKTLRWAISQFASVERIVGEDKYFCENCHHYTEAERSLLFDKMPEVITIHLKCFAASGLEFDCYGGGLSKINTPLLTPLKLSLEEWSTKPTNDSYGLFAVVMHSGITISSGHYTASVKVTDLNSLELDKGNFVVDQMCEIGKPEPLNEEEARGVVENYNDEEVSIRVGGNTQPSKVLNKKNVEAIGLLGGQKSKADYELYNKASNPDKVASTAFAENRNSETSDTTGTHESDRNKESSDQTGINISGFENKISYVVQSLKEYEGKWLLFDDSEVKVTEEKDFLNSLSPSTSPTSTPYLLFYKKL
In short: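 USP1/UAF1 complex (1nM) preincubated with compound 15 min at room temperature, then Ub-Rho substrate (150nM final) added. Fluorescence read kinetically at 480/540 nm, 6 reads every 60 seconds. Buffer: 50mM HEPES pH 7.8, 0.5mM EDTA, 0.1 mg/ml BSA, 1mM TCEP, 0.01% Tween-20.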

[4] = target: Luciferin 4-monooxygenase (Photinus pyralis) (UniProt P08659); assay: Biochemical firefly luciferase enzyme assay for NPC (AID 624030);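 further: purified P. pyralis luciferase at 10 nM with luciferin and ATP substrate; 0% = DMSO and -100% = full luciferase inhibition by PTC124 control; nearly all actives have a fitted effect of over 70% in size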; conditions: purified P. pyralis luciferase, luminescence, 5 min; series mostly up to 24.9 µM
Sequence of Luciferin 4-monooxygenase (Photinus pyralis) (P08659 whole entry, looked up): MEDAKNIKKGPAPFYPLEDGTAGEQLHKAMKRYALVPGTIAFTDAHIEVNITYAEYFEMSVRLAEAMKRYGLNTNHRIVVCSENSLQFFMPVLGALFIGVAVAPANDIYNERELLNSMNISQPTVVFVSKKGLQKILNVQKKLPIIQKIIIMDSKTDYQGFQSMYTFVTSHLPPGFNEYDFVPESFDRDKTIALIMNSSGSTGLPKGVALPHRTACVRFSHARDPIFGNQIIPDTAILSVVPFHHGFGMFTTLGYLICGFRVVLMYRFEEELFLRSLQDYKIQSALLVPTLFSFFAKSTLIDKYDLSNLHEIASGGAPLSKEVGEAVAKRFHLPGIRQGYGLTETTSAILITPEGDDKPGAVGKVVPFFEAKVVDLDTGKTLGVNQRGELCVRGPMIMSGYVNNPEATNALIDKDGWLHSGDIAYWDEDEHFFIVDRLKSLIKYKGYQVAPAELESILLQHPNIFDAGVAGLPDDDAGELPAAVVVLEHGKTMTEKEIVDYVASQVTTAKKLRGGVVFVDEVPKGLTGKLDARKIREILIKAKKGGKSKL
In short: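 Purified P. pyralis luciferase at 10 nM in 50 mM Tris Acetate (final), luminescence read within 5 minutes of enzyme addition to compounds. Activity normalised to PTC124 versus DMSO; concentration-response curves classed by r2, magnitude and activity.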

[5] = qHTS profiling for inhibitors of Plasmodium falciparum proliferation (AID 504749); further: potency means the concentration at half of the fitted maximal effect;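 on activity, negative = inhibition: 0% = DMSO vehicle and full inhibition = artemisinin control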; on all read-outs here: nearly all actives have a fitted effect of over 60% in size; conditions: P. falciparum in erythrocytes, SYBR Green DNA, 72 h; for activity, negative = inhibition: at 28.7 µM (top of the series)
In short: (§1)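 Each compound contacts P. falciparum-infected red blood cells for 72 h at 37 C; lysis buffer (Tris, EDTA, saponin, Triton X, SYBR Green I) is added and fluorescence measured next morning; values normalized to controls.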

3D7 = assay: as above; conditions: P. falciparum in erythrocytes, SYBR Green DNA, 72 h; series mostly up to 12.8 µM
In short: as §1

AS120 = assay: as above; conditions: P. falciparum in erythrocytes, SYBR Green DNA, 72 h; series mostly up to 12.8 µM
In short: as §1

C2A = assay: as above; conditions: P. falciparum in erythrocytes, SYBR Green DNA, 72 h; series mostly up to 12.8 µM
In short: as §1

CP185 = assay: as above; conditions: P. falciparum in erythrocytes, SYBR Green DNA, 72 h; series mostly up to 12.8 µM
In short: as §1

CP191 = assay: as above; conditions: P. falciparum in erythrocytes, SYBR Green DNA, 72 h; series mostly up to 12.8 µM
In short: as §1

CP192 = assay: as above; conditions: P. falciparum in erythrocytes, SYBR Green DNA, 72 h; series mostly up to 12.8 µM
In short: as §1

CP217 = assay: as above; conditions: P. falciparum in erythrocytes, SYBR Green DNA, 72 h; series mostly up to 12.8 µM
In short: as §1

CP238 = assay: as above; conditions: P. falciparum in erythrocytes, SYBR Green DNA, 72 h; series mostly up to 12.8 µM
In short: as §1

CP247 = assay: as above; conditions: P. falciparum in erythrocytes, SYBR Green DNA, 72 h; series mostly up to 12.8 µM
In short: as §1

CP250 = assay: as above; conditions: P. falciparum in erythrocytes, SYBR Green DNA, 72 h; series mostly up to 12.8 µM
In short: as §1

CP262 = assay: as above; conditions: P. falciparum in erythrocytes, SYBR Green DNA, 72 h; series mostly up to 12.8 µM
In short: as §1

ECU = assay: as above; conditions: P. falciparum in erythrocytes, SYBR Green DNA, 72 h; series mostly up to 12.8 µM
In short: as §1

FAB9 = assay: as above; conditions: P. falciparum in erythrocytes, SYBR Green DNA, 72 h; series mostly up to 12.8 µM
In short: as §1

HB3 = assay: as above; conditions: P. falciparum in erythrocytes, SYBR Green DNA, 72 h; series mostly up to 12.8 µM
In short: as §1

SC27B = assay: as above; conditions: P. falciparum in erythrocytes, SYBR Green DNA, 72 h; series mostly up to 12.8 µM
In short: as §1

[6] = measured here: cell count channel max response
[7] = measured here: lipid channel max response

C[C@]12C=CC(=O)C=C1CCC1C2C(O)C[C@]2(C)C1CC[C@]2(O)C(=O)CO (stereo partly drawn)
inactive: activity change, negative = inhibition [1] 4.07% | outcome [2] | Potency [3] | Potency [4] | activity, negative = inhibition ([5]; parasite line A) 13% | activity, negative = inhibition ([5]; parasite line B) 6.28% | Potency (3D7) | Potency (AS120) | Potency (C2A) | Potency (CP185) | Potency (CP191) | Potency (CP192) | Potency (CP217) | Potency (CP238) | Potency (CP247) | Potency (CP250) | Potency (CP262) | Potency (ECU) | Potency (FAB9) | Potency (HB3) | Potency (SC27B)
19.1%: max response [1, 6]
24.5%: max response [1, 7]

CC1=C(CCC(=O)O)c2cc3nc(cc4[nH]c(cc5[nH]c(cc1n2)c(C)c5C(C)O)c(C)c4C(C)O)C(C)=C3CCC(=O)O (stereo not drawn)
12.6%: max response [1, 6]
18.6%: max response [1, 7]
inactive: activity change, negative = inhibition [1] 3.12% | Potency [3]

CC1(C)OC2CC(=O)OC[C@@]23C1CC(=O)[C@]1(C)C3CC[C@@]2(C)C(c3ccoc3)OC(=O)C3O[C@@]321 (stereo partly drawn)
inactive: activity change, negative = inhibition [1] 7.05% | outcome [2] | Potency [3] | Potency [4] | activity, negative = inhibition ([5]; parasite line A) -0.282% | activity, negative = inhibition ([5]; parasite line B) 13.3% | Potency (3D7) | Potency (AS120) | Potency (C2A) | Potency (CP185) | Potency (CP191) | Potency (CP192) | Potency (CP217) | Potency (CP238) | Potency (CP247) | Potency (CP250) | Potency (CP262) | Potency (ECU) | Potency (FAB9) | Potency (HB3) | Potency (SC27B)
29.2%: max response [1, 7]
20.2%: max response [1, 6]

C[C@]1(c2ccccc2)OC(C(=O)O)=CC1=O
-6.08%: max response [1, 7]
inactive: activity change, negative = inhibition [1] -2% | outcome [2] | Potency [3] | Potency [4] | activity, negative = inhibition ([5]; parasite line A) 4.24% | activity, negative = inhibition ([5]; parasite line B) 8.18% | Potency (3D7) | Potency (AS120) | Potency (C2A) | Potency (CP185) | Potency (CP191) | Potency (CP192) | Potency (CP217) | Potency (CP238) | Potency (CP247) | Potency (CP250) | Potency (CP262) | Potency (ECU) | Potency (FAB9) | Potency (HB3) | Potency (SC27B)
-4.61%: max response [1, 6]

CN(C)CCCOC1C(C(O)CO)OC2OC(C)(C)O[C@@H]21 (stereo partly drawn)
inactive: activity change, negative = inhibition [1] 4.25% | outcome [2] | Potency [3] | Potency [4] | activity, negative = inhibition ([5]; parasite line A) 6.96% | activity, negative = inhibition ([5]; parasite line B) 11.3% | Potency (3D7) | Potency (AS120) | Potency (C2A) | Potency (CP185) | Potency (CP191) | Potency (CP192) | Potency (CP217) | Potency (CP238) | Potency (CP247) | Potency (CP250) | Potency (CP262) | Potency (ECU) | Potency (FAB9) | Potency (HB3) | Potency (SC27B)
18.7%: max response [1, 7]
11.4%: max response [1, 6]

CNC1C(OC2C(O[C@@H]3C(O)C(O)[C@@H](N=C(N)N)C(O)C3N=C(N)N)OC(C)[C@@]2(O)CO)OC(CO)C(O)C1O (stereo partly drawn)
13.3%: max response [1, 6]
25.4%: max response [1, 7]
inactive: activity change, negative = inhibition [1] 8.79% | outcome [2] | Potency [3] | Potency [4] | activity, negative = inhibition ([5]; parasite line A) 9.26% | activity, negative = inhibition ([5]; parasite line B) 13.4% | Potency (3D7) | Potency (AS120) | Potency (C2A) | Potency (CP185) | Potency (CP191) | Potency (CP192) | Potency (CP217) | Potency (CP238) | Potency (CP247) | Potency (CP250) | Potency (CP262) | Potency (ECU) | Potency (FAB9) | Potency (HB3) | Potency (SC27B)

CO[C@]12C(COC(N)=O)C3=C(C(=O)C(C)=C(N)C3=O)N1CC1NC12 (stereo partly drawn)
active: Potency ([5]; parasite line A) 1260 nM

C=C1C2CC[C@@]3(C)C(c4ccoc4)OC(=O)C[C@@]13OC1CC(=O)C(C)(C)C(C(O)C(=O)OC)[C@]12C (stereo partly drawn)
11.1%: max response [1, 6]
18.5%: max response [1, 7]
inactive: activity change, negative = inhibition [1] -0.848% | Potency [3]

CC1(C)SC2C(NC(=O)C(N)c3ccccc3)C(=O)N2C1C(=O)O (stereo not drawn)
15.7%: max response [1, 6]
29.5%: max response [1, 7]
inactive: activity change, negative = inhibition [1] 7.23% | Potency [3] | Potency [4]

Cc1cc(=O)oc2cc(O[C@@H]3O[C@H](C(=O)O)[C@@H](O)[C@H](O)[C@H]3O)ccc12
inactive: activity change, negative = inhibition [1] 7.88% | Potency [3]
8.78%: max response [1, 6]
16.3%: max response [1, 7]
